Sampled rows, rich in hits. Any-hit rate of the full collection: about 19%.
DT40 TDP1 no CPT – qHTS for Inhibitors of human tyrosyl-DNA phosphodiesterase 1 (TDP1): qHTS in cells in absence of CPT; DT40 Tdp1-/- hTDP1 cells, no CPT, ATP luminescence, 48 h; Potency, µM (highest dose often 46.2 µM), inactives show at the highest dose activity change, negative = growth inhibition, most hits filed as inhibitors; 420,000 tested, 15% active; AID 686978, 2013; also: potency is read from the fitted curve at half-maximal effect; % is scaled to controls: 0 for no effect and ±100 for the full control effect; nearly all actives have a fitted effect of over 55% in size
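Compound effects on proliferation are scored in DT40 Tdp1-/-;hTDP1 cells in the absence of CPT. ATP levels (CellTiter-Glo luminescence) are recorded after a ≥48 hr, 37 °C incubation.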
ASM inhibitor – blocks human secretory acid sphingomyelinase; placental ASM, HMU-PC fluorogenic substrate, 60 min; Potency, µM (series often up to 57.5 µM), for the others: top-dose activity change, negative = inhibition, usual class: inhibitors; 340,000 tested, 0.006% active; also: potency is read from the fitted curve at half-maximal effect
Target sequence (P17405 47-631 limits assumed): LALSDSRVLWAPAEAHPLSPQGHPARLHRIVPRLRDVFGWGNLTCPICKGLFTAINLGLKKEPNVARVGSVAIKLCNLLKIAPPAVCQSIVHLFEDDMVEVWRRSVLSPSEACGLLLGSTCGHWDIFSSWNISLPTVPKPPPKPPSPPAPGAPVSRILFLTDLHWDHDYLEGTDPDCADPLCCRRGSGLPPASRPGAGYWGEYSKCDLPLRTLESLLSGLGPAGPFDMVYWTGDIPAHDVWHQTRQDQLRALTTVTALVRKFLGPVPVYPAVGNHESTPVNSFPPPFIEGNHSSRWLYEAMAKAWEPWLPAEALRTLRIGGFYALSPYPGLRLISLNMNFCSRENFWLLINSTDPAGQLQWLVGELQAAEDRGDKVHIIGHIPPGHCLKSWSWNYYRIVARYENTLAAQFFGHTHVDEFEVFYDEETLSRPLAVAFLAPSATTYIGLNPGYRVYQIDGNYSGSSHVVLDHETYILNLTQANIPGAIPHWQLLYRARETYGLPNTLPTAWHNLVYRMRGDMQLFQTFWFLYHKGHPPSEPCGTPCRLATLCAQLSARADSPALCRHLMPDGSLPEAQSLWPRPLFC
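Human placenta-derived ASM preincubated with compound 10 min at room temperature, then reacted with 9 uM (final) fluorogenic HMU-PC substrate for 60 min at 37 C. Stop solution raises pH to 10; fluorescence read at Ex 386/Em 447 nm.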
IL1B secr inh – blocks inflammasome-driven IL-1 beta release | THP-1 LPS/ATP IL-1B secretion, AlphaLISA, 16 h; stronger effect = lower value | activity change, % at 57.5 µM | 360,000 tested, 4.7% active | AID 743279; in the data active = activity change below about -50%; inconclusive = mostly about -30% to -49%; also: % is scaled to controls: 0 for no effect and ±100 for the full control effect
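THP-1 cells pretreated 1 hr with compounds (up to 57.5 uM final), then stimulated with LPS (250 ng/mL final) plus ATP (1.25 mM final); secreted IL-1B measured by AlphaLISA after 16 hr, decreased signal indicating inhibition.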
TGFb SMAD3 inh – TGF-b pathway inhibition | HepG2 CAGA-GFP TGF-b/SMAD3 reporter, GFP fluorescence, 18 h; TGF-beta stimulated, 500 pg/mL final | Potency, µM (series often up to 46.1 µM), for the others: at the highest dose activity, negative = inhibition, actives largely listed as inhibitors | 410,000 tested, 1.2% active | AID 588855; also: potency is read from the fitted curve at half-maximal effect; % is scaled to controls: 0 for no effect and ±100 for the full control effect; nearly all actives have a fitted effect of over 65% in size
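GFP signal (ex488/em500-530) from TGF-beta-stimulated HEPG2 CAGA-GFP cells, 500 pg/mL final, 18 h at 37 degrees C in DMEM plus 1% FBS, normalized to unstimulated and DMSO-stimulated controls.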
TDP1 cell CPT – growth inhibition of DT40 Tdp1-/-;hTDP1 cells with camptothecin (screen for TDP1 inhibitors); chicken DT40 Tdp1-/-;hTDP1 cells + 20 nM CPT, ATP luminescence, 48 h; Potency, µM (top dose mostly 46.2 µM), for inactives: at the highest dose activity change, negative = growth inhibition, actives largely listed as inhibitors; 420,000 tested, 12% active; AID 686979; also: potency is read from the fitted curve at half-maximal effect; % is scaled to controls: 0 for no effect and ±100 for the full control effect; nearly all actives have a fitted effect of over 55% in size
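Chicken DT40 Tdp1-/- cells stably complemented with human TDP1 were seeded at 400 cells/well in medium containing 20 nM camptothecin, exposed to pin-transferred compounds, and grown at 37 °C for at least 48 hr. Viability was read as ATP luminescence.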
HepG2 viability – HepG2 cytotoxicity, counter-screen for TGF-b inhibitors; AID 588856; 410,000 tested, 0.76% active; Potency, µM (titrated, usually from 46.1 µM), for inactives: at the highest dose activity change, negative = cytotoxicity, usual class: cytotoxic; HepG2 CAGA-GFP viability, ATP luminescence, 18 h; also: potency is read from the fitted curve at half-maximal effect
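HepG2 CAGA-GFP cells (1000/well, DMEM with 1% FBS) received compound, then TGF-beta at 500 pg/mL final, and were incubated 18 hours at 37 degrees C. Viability was read by CellTiter-Glo luminescence. Media-only wells were set as complete cell-killing and DMSO as no toxicity.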
The depositor's hits bear a star; ? = inconclusive; . = no result shown; [ ] = dose if it differs, or a comment. Unless noted, calls follow the shape of the dose curve; as a rule, active = well fitted curve in the direction sought with a large enough effect; inconclusive = small, poorly fitted or top-dose-only effect, or another doubt; inactive = no such curve, though single readings can be large; an effect the other way counts as inactive or inconclusive.

SMILES | DT40 TDP1 no CPT | ASM inhibitor | IL1B secr inh | TGFb SMAD3 inh | TDP1 cell CPT | HepG2 viability
COCCCNc1ccn2nc(-c3cccc(OCc4ccccc4)c3)cc2n1 | 7.31µM* | . | 23.0 | ? | ? | -52.6%
Cc1ccc2c(c1)c1c(n2CC(O)CNC2CCCC2)CCCC1 (stereo not given) | ? | -2.2% | -89.7* | ? | ? | -101.2%
COc1ccc(/C=N/NC(=O)CCCOc2ccc(Cl)cc2Cl)cc1[N+](=O)[O-] | 16.4µM* | ? | -5.8 | -27.7% | ? | -24.5%
O=C1NC[C@H](CCCCN2C[C@H](Cc3ccccc3)N(CCc3ccc(O)cc3)C(=O)C2=O)N(CCC2CCCCC2)C1=O | ? | . | -57.5* | . | ? | .
O=C(CC1Sc2ccccc2NC1=O)NNc1cccc(Cl)c1Cl (stereo not given) | ? | -3.0% | -1.6 | -6.1% | ? | -18.4%
Cc1ccc(-c2csc(Cc3nc(-c4ccc5c(c4)CCC(=O)N5)cs3)n2)cc1 | ? | -3.9% | 35.3 | -18.6% | ? | -10.1%
COc1ncc2ncc(=O)n(CCc3ccccc3)c2n1 | -15.1% | . | . | . | -26.5% | .
COc1ccc(COC(=O)c2cc(S(=O)(=O)N3CCCCC3)ccc2N2CCOCC2)cc1 | 16.4µM* | -0.6% | -2.9 | -0.2% | 18.4µM* | -0.7%
Cc1cccc(N2CCN(C(c3ccncc3)c3nnnn3C(C)(C)C)CC2)c1C (stereo not given) | 18.4µM* | -0.9% | ? | 0.0% | -6.3% | -6.3%
CCCn1cc(CN2CCC(n3nccc3NC(=O)CCOc3ccccc3)CC2)c(C)n1 | 7.5% | 1.5% | 40.2 | 19.1% | 6.2% | 3.0%
CCC(CC)c1nnc(NC(=O)C2CC(=O)N(C3CCCC3)C2)s1 (stereo not given) | -11.9% | -5.5% | 31.5 | -4.7% | -3.2% | -2.2%
COc1ccc(/C(C)=N/Nc2nc(C)cc(-c3ccccc3)n2)cc1 | 4.61µM* | -1.1% | -16.0 | -11.2% | 4.11µM* | -37.5%
Cc1ccc(NC(=O)CSc2nc(-c3ccccc3Cl)nc3cc(=O)[nH]n23)c(C)c1 | ? | . | . | -23.6% | ? | -5.3%
O=c1[nH]c(CO)nc2c1oc1ccccc12 | 1.1% | 5.4% | 15.2 | 0.5% | 8.6% | -31.3%
NC(=O)c1ccc(NC(=O)COC(=O)C2(c3cccc(F)c3)CCCC2)cc1 | 25.9µM* | -0.7% | -13.1 | -16.4% | ? | -16.2%
O=c1c2c3c(sc2ncn1Cc1ccc(F)cc1)CCC3 | 0.1% | -1.4% | 4.4 | 3.6% | 7.7% | 1.8%
Cc1cc(C)n2ncc(-c3cccc(Br)c3)c2n1 | -3.3% | 11.3% | 17.3 | 0.0% | 8.2% | 2.1%
CC(=O)c1cccc(NC2c3ccccc3C(=O)N2Cc2ccc3c(c2)OCO3)c1 (stereo not given) | 20.6µM* | 3.9% | -10.0 | -2.0% | ? | -4.3%
CCC(NC(=O)NNC(=O)c1ccncc1)(C(F)(F)F)C(F)(F)F | 4.5% | 4.7% | 11.9 | 3.1% | -3.7% | 0.9%
COc1ccc(-c2cc3nc(C)c(CCC(=O)NCc4ccco4)c(C)n3n2)c(OC)c1 | ? | 5.3% | -22.8 | 3.1% | ? | -2.4%
O=C(CCn1nc(-c2ccc(Cl)cc2)ccc1=O)NCCc1ccccc1 | ? | . | . | ? | ? | -12.4%
Cc1cn([C@H]2C[C@H](F)[C@@H](CO)O2)c(=O)[nH]c1=O | 16.8µM* | . | . | . | 6.68µM* | .
CCOc1ccc(N2CC(c3nc4ccccc4n3Cc3cccc(C)c3)CC2=O)cc1 (stereo not given) | ? | . | . | ? | ? | -31.8%

High-throughput results (PubChem)
